Screens: PubChem BioAssay, National Center for Advancing Translational Sciences (NCATS)
Only some compounds are listed: those with a hit (about 19% of all), similar ones and a draw of the others.
DT40 TDP1 CPT: qHTS for Inhibitors of human tyrosyl-DNA phosphodiesterase 1 (TDP1): qHTS in cells in presence of CPT; chicken DT40 Tdp1-/-;hTDP1 cells + 20 nM CPT, ATP luminescence, 48 h; Potency, µM (highest dose often 46.2 µM), most hits filed as inhibitors; actives 12% (n = 420,000); also: nearly all actives have a fitted effect of over 55% in size
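Chicken DT40 Tdp1-/- cells stably complemented with human TDP1 were seeded at 400 cells/well in medium containing 20 nM camptothecin, exposed to pin-transferred compounds, and grown at 37 °C for at least 48 hr. Viability was read as ATP luminescence.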
uPA surface inh: qHTS for Inhibitors of Cell Surface uPA Generation. cell surface uPA generation assay, qHTS. Potency, µM (top dose mostly 38.3 µM), actives largely listed as inhibitors. actives 0.31% (n = 330,000). AID 540303, 2011; active = well fitted inhibition curve with a large enough effect; inconclusive = small, poorly fitted or top-dose-only effect; inactive = no such curve, though single readings can be large or run the other way; tested in mouse RAW 264.7 cells; also: nearly all actives have a fitted effect of over 55% in size
DT40 TDP1 no CPT: qHTS for Inhibitors of human tyrosyl-DNA phosphodiesterase 1 (TDP1): qHTS in cells in absence of CPT; DT40 Tdp1-/- hTDP1 cells, no CPT, ATP luminescence, 48 h; Potency, µM (top dose mostly 46.2 µM), usual class: inhibitors; actives 15% (n = 420,000); also: nearly all actives have a fitted effect of over 55% in size
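Chicken DT40 Tdp1-/- cells stably complemented with human TDP1 were seeded at 400 cells/well with DMSO in place of 20 nM camptothecin. After compound pinning, cells grew at least 48 hr at 37 °C; viability read by CellTiter-Glo luminescence.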
HT1080NT lethal: qHTS for induction of synthetic lethality in tumor cells producing 2HG: qHTS for the HT-1080-NT fibrosarcoma cell line; HT-1080-NT fibrosarcoma viability, CellTiter-Glo ATP luminescence, 48 h; Potency, µM (top dose mostly 46.1 µM), actives largely listed as cytotoxic; actives 1.6% (n = 360,000); AID 686970, 2013;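 also: NT is the 2HG producing partner of a matched IDH1 knockdown line; nearly all actives have a fitted effect of over 55% in size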
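HT-1080-NT fibrosarcoma cells (2HG-overproducing), 750 cells/well in RPMI with 5% FBS, dosed after 2 h and incubated 48 h at 37C. CellTiter-Glo luminescence normalized to DMSO and no-cell wells; concentration-response curves fitted and classed.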
HT1080 IDH1KD tx: qHTS for induction of synthetic lethality in tumor cells producing 2HG: qHTS for the HT-1080-IDH1KD cell line; HT-1080 IDH1 knockdown viability, ATP luminescence, 48 h; Potency, µM (titrated, usually from 46.1 µM), most hits filed as cytotoxic; actives 2% (n = 360,000); AID 686971, 2013
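Luminescent ATP read-out (CellTiter-Glo, 10 min at room temperature) after 48 h compound exposure at 37 °C gave viability of IDH1-knockdown HT-1080 cells. Activity was normalised to DMSO and cell-free wells, then fitted as concentration-response curves.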
IL-1B inflam inh: qHTS for Inhibitors of Inflammasome Signaling: IL-1-beta AlphaLISA Primary Screen; THP-1 LPS/ATP IL-1B secretion, AlphaLISA, 16 h; active compounds read low; activity change, % at 57.5 µM; actives 4.7% (n = 360,000); AID 743279, 2014; in the data active = activity change below about -50%; inconclusive = mostly about -30% to -49%
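THP-1 cells pretreated 1 hr with compounds (up to 57.5 uM final), then stimulated with LPS (250 ng/mL final) plus ATP (1.25 mM final); secreted IL-1B measured by AlphaLISA after 16 hr, decreased signal indicating inhibition.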
Numbers stand for hits. Unless noted, calls follow the shape of the dose curve; as a rule, active = well fitted curve in the direction sought with a large enough effect; inconclusive = small, poorly fitted or top-dose-only effect, or another doubt; inactive = no such curve, though single readings can be large; an effect the other way counts as inactive or inconclusive.

For Cc1nc2cc(C(F)(F)F)ccc2n1C1CCN(Cc2nnnn2Cc2ccc3c(c2)OCO3)CC1 the results were DT40 TDP1 CPT 29µM, uPA surface inh inactive, DT40 TDP1 no CPT 16µM, HT1080NT lethal 23µM, HT1080 IDH1KD tx 29µM and IL-1B inflam inh -71.
`CCn1cc(C(=O)N2CCC3(CC2)OCCO3)c(=O)c2cc(S(=O)(=O)N3CCCC3)ccc21` gave DT40 TDP1 CPT inactive, uPA surface inh inactive, DT40 TDP1 no CPT inactive, HT1080NT lethal inactive, HT1080 IDH1KD tx inactive and IL-1B inflam inh inactive.
For COc1ccc(OC)c(CC(C)N)c1 (stereo not given) the results were DT40 TDP1 CPT inactive and DT40 TDP1 no CPT inactive.
Screening COC(=O)c1c(C)[nH]c(C(=O)C(C)[N+]23CCN(CC2)CC3)c1C (stereo not given) returned DT40 TDP1 CPT inactive, uPA surface inh inactive, DT40 TDP1 no CPT inactive, HT1080NT lethal inactive, HT1080 IDH1KD tx inactive and IL-1B inflam inh inactive.
For C=C1C(C)C2C(Cc3ccccc3)NC(=O)C23C(OC(C)=O)C=CC(C)(O)CC(C)CC=CC3C1O (stereo not given) the results were DT40 TDP1 CPT 0.46µM, uPA surface inh inactive, DT40 TDP1 no CPT 0.73µM, HT1080NT lethal inactive, HT1080 IDH1KD tx inconclusive and IL-1B inflam inh inactive.
Screening CN1CCC2(CC1)c1ccccc1-c1ccccc12 returned DT40 TDP1 CPT inconclusive, uPA surface inh inactive, DT40 TDP1 no CPT 14.6µM, HT1080NT lethal inactive, HT1080 IDH1KD tx inactive and IL-1B inflam inh -67.1.
`Cn1c(O)c(C2=NNC(c3ccc(Cl)cc3)C2)c(=O)n(C)c1=O` (stereo not given) gave DT40 TDP1 CPT 25.9µM, uPA surface inh inactive, DT40 TDP1 no CPT inconclusive, HT1080NT lethal inactive, HT1080 IDH1KD tx inconclusive and IL-1B inflam inh inactive.
Screening COC1C(O)C(C)OC(OC2C(Oc3cccc4c(O)c5c(=O)oc6ccc(C)c7c(=O)oc(c34)c5c67)OC(C)C(O)C2O)C1O (stereo not given) returned DT40 TDP1 CPT 0.82µM, uPA surface inh inactive, DT40 TDP1 no CPT 0.82µM, HT1080NT lethal inconclusive, HT1080 IDH1KD tx inconclusive and IL-1B inflam inh -99.7.
CNC(=O)Oc1ccc(N(C)C)cc1C(C)C was read as DT40 TDP1 CPT inactive, uPA surface inh inactive, DT40 TDP1 no CPT inactive, HT1080NT lethal inactive, HT1080 IDH1KD tx inactive and IL-1B inflam inh inactive.
For CCOC(=O)c1cccc(NC(=O)c2cnc(N3CCCCC3)c3ccccc23)c1 the results were DT40 TDP1 CPT 18µM and DT40 TDP1 no CPT 23µM.
`Cc1ccc(C[n+]2c(-c3ccc(C)cc3)cc(-c3ccc(C)cc3)cc2-c2ccc(C)cc2)cc1` gave DT40 TDP1 CPT 0.92µM, uPA surface inh inconclusive, DT40 TDP1 no CPT 0.58µM, HT1080NT lethal 3.3µM, HT1080 IDH1KD tx 2.6µM and IL-1B inflam inh -111.
`CCOc1cc2c(cc1OCC)-n1cccc1C(c1ccc(OC)c(OC)c1)NC2` (stereo not given) gave DT40 TDP1 CPT inconclusive, uPA surface inh inactive, DT40 TDP1 no CPT inconclusive, HT1080NT lethal inactive, HT1080 IDH1KD tx inactive and IL-1B inflam inh inconclusive.
O=P(C(c1c[nH]c2ccccc12)N1CCOCC1)(N1CCOCC1)N1CCOCC1 (stereo not given) was read as DT40 TDP1 CPT inactive, uPA surface inh inactive, DT40 TDP1 no CPT inactive, HT1080NT lethal inactive, HT1080 IDH1KD tx inactive and IL-1B inflam inh inactive.
Cc1ccc(CCNC(=O)Cn2nc(C)c3c(C)n(-c4ccc(C)cc4)nc3c2=O)cc1 was read as DT40 TDP1 CPT 23.1µM and DT40 TDP1 no CPT inconclusive.
COC(=O)C1=C(c2ccc(Cl)c(C(F)(F)F)c2)C[C@@H]2CC[C@H]1N2C(=O)NCCO was read as DT40 TDP1 CPT inactive, uPA surface inh inactive, DT40 TDP1 no CPT inactive, HT1080NT lethal inactive, HT1080 IDH1KD tx inactive and IL-1B inflam inh inactive.
CCOc1ccc(OC(=O)c2ccc3c(=O)n4c(nc3c2)CCC4)cc1 was read as DT40 TDP1 CPT inconclusive, uPA surface inh inactive, DT40 TDP1 no CPT inconclusive, HT1080NT lethal inactive, HT1080 IDH1KD tx inactive and IL-1B inflam inh inactive.
Screening COc1ccc(CCNc2nccn(-c3ccc(C)c(C)c3)c2=O)cc1OC returned DT40 TDP1 CPT 15µM and DT40 TDP1 no CPT 13µM.
For CN(C)/C=C1/C(=O)NC(=O)N(CCNc2ncc(C(F)(F)F)cc2Cl)C1=O the results were DT40 TDP1 CPT inactive, uPA surface inh inactive, DT40 TDP1 no CPT inactive, HT1080NT lethal inactive, HT1080 IDH1KD tx inactive and IL-1B inflam inh inactive.
CC(/C=N/NC(=O)c1cc(-c2ccncc2)nc2ccccc12)=C\c1ccco1 was read as DT40 TDP1 CPT 2.6µM, uPA surface inh inconclusive, DT40 TDP1 no CPT 3.7µM, HT1080NT lethal 0.89µM, HT1080 IDH1KD tx 1µM and IL-1B inflam inh inactive.
Screening O=C(c1ccc(Cl)cc1)C1CCCN(Cc2cccn2-c2cccnc2)C1 (stereo not given) returned DT40 TDP1 CPT inconclusive, uPA surface inh inactive, DT40 TDP1 no CPT 13µM, HT1080NT lethal inactive, HT1080 IDH1KD tx inactive and IL-1B inflam inh -56.
Screening CCN1CCN(Cc2cc(Br)cc(Br)c2O)CC1 returned DT40 TDP1 CPT inconclusive, uPA surface inh inactive, DT40 TDP1 no CPT 16µM, HT1080NT lethal inactive, HT1080 IDH1KD tx inactive and IL-1B inflam inh inactive.
For COc1ccc2c(C(=O)c3ccc(Cl)cc3)c(C)n(CC(=O)O)c2c1 the results were DT40 TDP1 CPT inactive and DT40 TDP1 no CPT inactive.
`c1ccc(OCC2CO2)cc1` (stereo not given) gave DT40 TDP1 CPT inactive, uPA surface inh inactive, DT40 TDP1 no CPT inactive, HT1080NT lethal inactive, HT1080 IDH1KD tx inactive and IL-1B inflam inh inactive.
`CC1CCC(C(C)C)C(OC(=O)Cn2c(COc3ccccc3)[n+](C)c3ccccc32)C1` (stereo not given) gave DT40 TDP1 CPT 0.58µM, uPA surface inh inactive, DT40 TDP1 no CPT 1µM, HT1080NT lethal 12µM, HT1080 IDH1KD tx 12µM and IL-1B inflam inh -105.
For COc1cccc(CC(=O)N(C)C2CCCN(Cc3ccccc3F)C2)c1 (stereo not given) the results were DT40 TDP1 CPT inactive, uPA surface inh inactive, DT40 TDP1 no CPT inconclusive, HT1080NT lethal inactive, HT1080 IDH1KD tx inactive and IL-1B inflam inh inactive.
For CS(=O)(=O)Nc1ccccc1C(=O)Nc1cc(Cl)cc(Cl)c1 the results were DT40 TDP1 CPT 18µM, DT40 TDP1 no CPT 18µM, HT1080NT lethal inconclusive, HT1080 IDH1KD tx 11µM and IL-1B inflam inh -56.
Screening COC(=O)C1(C(=O)OC)C[C@H](c2ccc(OC)cc2)N(Cc2ccccc2OC)[C@@H]1c1ccccc1 returned DT40 TDP1 CPT inconclusive, DT40 TDP1 no CPT inconclusive, HT1080NT lethal inactive, HT1080 IDH1KD tx inactive and IL-1B inflam inh inactive.
C=CCN1CCc2cccc3c2C1Cc1ccc(O)c(O)c1-3 (stereo not given) was read as DT40 TDP1 CPT 13µM and DT40 TDP1 no CPT 5.2µM.
